Results filed as inconclusive are left out. Active and inactive are the calls of the source. Unless noted, calls come from the whole dose curve; as a rule, active = well fitted curve in either direction with a large enough effect (not every such curve was filed as active); inconclusive = small, poorly fitted or top-dose-only effect, or another doubt; inactive = flat fitted curve, though single readings scatter.
Key:
[1] = AP1 Signaling Pathway (AID 357); conditions: ME-180 AP-1-bla reporter, EGF-induced, beta-lactamase ratio, 5 h; at 17.2 µM (top of the series) unless noted; note: % is set by controls: 0 for no effect and ±100 for the full control effect
In short: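 ME-180 cells with beta-lactamase reporter under AP-1 response element, stimulated with EC50 EGF; compounds tested in titration series, 5 h at 37 °C. CCF4 substrate added 2.5 h at room temperature; 460/530 nm emission ratio gave %activity and AC50.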

[2] = NFAT Signaling Pathway (AID 444); conditions: Jurkat NFAT-bla M1, carbachol, beta-lactamase ratio, 5 h; at 17.2 µM (top of the series) unless noted;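 note: carbachol stimulus at about its EC50 of 1 µM final; % is set by controls: 0 for no effect and ±100 for the full control effect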
In short: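 Jurkat cells carrying an NFAT-driven β-lactamase reporter and co-transfected muscarinic M1 receptor were treated with compound plus carbachol (1 uM final, an EC50 level) for 5 h at 37 °C. CCF4 loading followed for 1 h at RT; 460/530 nm ratio gave %activity.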

[3] = target: Glucocorticoid receptor (Homo sapiens) (UniProt P04150); test: GR-GFP Redistribution (AID 450;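 active = compounds whose dose series gives a full or clear partial fitted curve of increased nuclear translocation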; note: potency is the fitted concentration of half-maximal effect)
Sequence of Glucocorticoid receptor (Homo sapiens) (P04150 whole entry, looked up, the tested form may be a part): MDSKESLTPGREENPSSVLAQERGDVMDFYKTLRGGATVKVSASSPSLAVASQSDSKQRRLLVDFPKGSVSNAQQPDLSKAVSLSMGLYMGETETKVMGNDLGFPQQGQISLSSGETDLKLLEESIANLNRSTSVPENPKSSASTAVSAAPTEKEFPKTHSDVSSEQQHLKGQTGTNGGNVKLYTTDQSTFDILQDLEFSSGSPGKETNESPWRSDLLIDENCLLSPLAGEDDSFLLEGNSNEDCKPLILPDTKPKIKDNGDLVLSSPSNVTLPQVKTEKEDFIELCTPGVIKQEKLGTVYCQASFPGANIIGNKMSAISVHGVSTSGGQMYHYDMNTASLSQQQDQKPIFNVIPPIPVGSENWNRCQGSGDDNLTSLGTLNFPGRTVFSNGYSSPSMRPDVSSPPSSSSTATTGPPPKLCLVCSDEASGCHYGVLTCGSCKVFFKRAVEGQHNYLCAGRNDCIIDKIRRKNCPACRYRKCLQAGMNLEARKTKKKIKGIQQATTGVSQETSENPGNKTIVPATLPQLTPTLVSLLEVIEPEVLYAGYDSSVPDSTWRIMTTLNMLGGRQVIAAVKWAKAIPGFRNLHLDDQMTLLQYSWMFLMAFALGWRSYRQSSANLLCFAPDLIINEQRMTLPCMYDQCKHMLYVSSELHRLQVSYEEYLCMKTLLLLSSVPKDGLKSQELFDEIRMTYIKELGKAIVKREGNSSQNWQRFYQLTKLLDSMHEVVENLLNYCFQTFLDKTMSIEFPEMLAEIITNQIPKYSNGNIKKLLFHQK

[4] = target: Glucocorticoid receptor (Homo sapiens) (UniProt P04150); test: GR-EFC Redistribution (AID 451; calls by dose curve; note: potency is the fitted concentration of half-maximal effect); conditions: CHO-K1 GR-EFC translocation, beta-gal luminescence, 2 h
In short: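 CHO-K1 cells stably expressing nuclear-localized β-gal enzyme acceptor and GR fused C-terminally to the enzyme donor fragment; ligand-driven nuclear translocation restores β-gal by complementation. Compounds titrated up to 46 uM final, 2 h at 37 °C; luminescence read.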

[5] = target: Mitogen-activated protein kinase 10 (Mus musculus) (UniProt Q61831); test: JNK3 AlphaScreen Assay (AID 530);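 note: kinase came from lysate of stimulated human HepG2 cells; signal reports phosphorylation of biotinylated GST-cJun 1-79 at Ser73 with 10 µM ATP; % is set by controls: 0 for no effect and ±100 for the full control effect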
In short: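 JNK3 came from HepG2 lysates pre-activated with IL-1beta and TNF-alpha and phosphorylated biotinylated GST-cJun (1-79) at 10 uM ATP, pH 7.6, room temperature. Compounds were titrated. AlphaScreen signal used anti-phospho-cJun (Ser73) antibody.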

[6] = target: 3',5'-cyclic-AMP phosphodiesterase 4B (Homo sapiens) (UniProt Q07343); test: qHTS Assay for Inhibitors of PDE-IV (AID 607; active = well fitted activation curve with a large enough effect in the main read-out, with a control signal flat, not every such curve was filed as active; note: % of control where 0% means no effect)
Sequence of 3',5'-cyclic-AMP phosphodiesterase 4B (Homo sapiens) (Q07343 whole entry, looked up): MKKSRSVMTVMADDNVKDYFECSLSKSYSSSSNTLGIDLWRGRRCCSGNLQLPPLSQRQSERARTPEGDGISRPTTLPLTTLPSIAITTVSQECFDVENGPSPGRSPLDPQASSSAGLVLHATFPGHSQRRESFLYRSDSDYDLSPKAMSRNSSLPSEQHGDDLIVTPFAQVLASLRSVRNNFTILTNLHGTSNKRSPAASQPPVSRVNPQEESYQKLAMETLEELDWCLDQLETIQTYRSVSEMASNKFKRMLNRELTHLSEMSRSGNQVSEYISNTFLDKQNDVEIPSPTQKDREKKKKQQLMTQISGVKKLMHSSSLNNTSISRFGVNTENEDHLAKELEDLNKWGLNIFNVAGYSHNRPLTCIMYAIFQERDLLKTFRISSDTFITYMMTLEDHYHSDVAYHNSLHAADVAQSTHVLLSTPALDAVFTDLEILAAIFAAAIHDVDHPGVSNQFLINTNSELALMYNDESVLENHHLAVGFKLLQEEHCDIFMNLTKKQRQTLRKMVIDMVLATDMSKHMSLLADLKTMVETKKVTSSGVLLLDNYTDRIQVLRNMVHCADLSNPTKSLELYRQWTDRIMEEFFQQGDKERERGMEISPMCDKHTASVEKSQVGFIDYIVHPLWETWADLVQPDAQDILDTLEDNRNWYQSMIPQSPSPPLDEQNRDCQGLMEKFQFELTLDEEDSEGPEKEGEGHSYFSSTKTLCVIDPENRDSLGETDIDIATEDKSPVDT
In short: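 ACTOne HEK293 cells carry a modified cAMP-gated CNG channel and express endogenous PDE4; plated 1000 cells/well, compounds up to 22.9 uM final. Membrane-potential dye fluorescence (ex 535/em 590) was read; parental cells received 10 uM forskolin + 100 uM RO 20-1724.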

[7] = qHTS Assay for Identification of Small Molecule Antagonists for NFkB Signaling Pathway (AID 895; active = well fitted inhibition curve with a large enough effect in the signal ratio, with a control signal flat, not every such curve was filed as active; the % refers to the signal ratio; note: % is set by controls: 0 for no effect and ±100 for the full control effect)
In short: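 NFkB-bla ME-180 cervical carcinoma cells with beta-lactamase reporter under NFkB response element; compounds added, then TNF alpha at 10 pM final (EC50), 5 h at 37 C. LiveBLAzer substrate 2 h, room temperature; emission 460/530 nm at 405 nm excitation.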

[8] = qHTS Assay for Identification of Small Molecule Agonists for Thrombopoietin (TPO) Signaling Pathway (AID 917; active = well fitted curve in the direction sought with a large enough effect; an effect the other way counts as inactive or inconclusive; note: % is set by controls: 0 for no effect and ±100 for the full control effect)
In short: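 IL-3-dependent murine pro-B Ba/F3 cells, stably transfected with human TPO receptor and GpIIb-promoter luciferase, are incubated 24 hrs at 37 C with test compound and 26 pM TPO; luciferase signal is read after 10 min at room temperature.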

[9] = target: Pyruvate kinase (Leishmania mexicana) (UniProt Q27686); test: qHTS Validation Assay for Inhibitors of Leishmania Mexicana Pyruvate Kinase (AID 945; active = well fitted curve in the direction sought with a large enough effect; an effect the other way counts as inactive or inconclusive;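 note: 0% = DMSO only neutral control wells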)
Sequence of Pyruvate kinase (Leishmania mexicana) (Q27686 2-499 E452W): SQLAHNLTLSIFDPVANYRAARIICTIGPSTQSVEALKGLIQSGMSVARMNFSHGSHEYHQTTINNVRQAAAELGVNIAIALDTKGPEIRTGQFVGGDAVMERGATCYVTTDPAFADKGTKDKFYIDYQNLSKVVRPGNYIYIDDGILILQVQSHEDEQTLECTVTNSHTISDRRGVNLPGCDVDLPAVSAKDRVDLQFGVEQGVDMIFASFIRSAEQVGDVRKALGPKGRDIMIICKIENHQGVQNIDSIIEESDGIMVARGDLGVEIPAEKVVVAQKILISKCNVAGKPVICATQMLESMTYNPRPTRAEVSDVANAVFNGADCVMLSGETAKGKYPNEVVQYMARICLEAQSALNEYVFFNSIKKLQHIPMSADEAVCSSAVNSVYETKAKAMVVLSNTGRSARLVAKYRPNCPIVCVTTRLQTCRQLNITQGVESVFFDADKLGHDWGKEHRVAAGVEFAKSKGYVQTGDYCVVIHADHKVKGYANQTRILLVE
In short: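 LmPYK E451W 0.2 nM; 0.5 mM PEP, 0.1 mM ADP, 7 mM MgCl2, 50 mM KCl, imidazole pH 7.2, 0.01% Tween 20, 0.05% BSA; 1 h RT; PKLight luminescence; DMSO-normalized.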

[10] = target: Pyruvate kinase PKM (Homo sapiens) (UniProt P14618); test: qHTS Assay for Activators of Human Muscle Pyruvate Kinase (AID 954; active = well fitted curve in the direction sought with a large enough effect, not every such curve was filed as active;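 note: 0% = uninhibited enzyme and -100% = no enzyme or full thiadiazolimine inhibition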)
Sequence of Pyruvate kinase PKM (Homo sapiens) (P14618 whole entry, looked up): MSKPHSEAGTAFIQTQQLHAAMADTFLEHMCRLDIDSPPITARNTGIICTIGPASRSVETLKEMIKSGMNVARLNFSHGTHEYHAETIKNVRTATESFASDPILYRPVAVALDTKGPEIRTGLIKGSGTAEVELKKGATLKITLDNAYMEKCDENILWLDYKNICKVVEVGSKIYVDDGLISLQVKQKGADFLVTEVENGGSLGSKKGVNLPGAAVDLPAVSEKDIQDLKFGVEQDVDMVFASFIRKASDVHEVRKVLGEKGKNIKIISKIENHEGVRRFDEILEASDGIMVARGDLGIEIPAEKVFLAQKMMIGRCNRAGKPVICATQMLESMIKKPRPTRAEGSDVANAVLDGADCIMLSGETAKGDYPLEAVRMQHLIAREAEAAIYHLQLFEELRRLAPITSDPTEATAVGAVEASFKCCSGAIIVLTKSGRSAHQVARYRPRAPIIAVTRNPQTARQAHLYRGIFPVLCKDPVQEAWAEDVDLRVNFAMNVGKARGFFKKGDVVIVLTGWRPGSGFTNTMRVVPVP
In short: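 Luminescence from a luciferase ATP-detection/stop reagent reported PKM2 activity. Reactions contained 0.1 nM purified human enzyme, 0.5 mM PEP, 0.1 mM ADP and 7 mM MgCl2 at pH 7.2, run 1 h at RT.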

[11] = target: Alpha-galactosidase A (Homo sapiens) (UniProt P06280); test: Counterscreen for Glucocerebrosidase Inhibitors: qHTS Assay for Human alpha-Galactosidase at pH 4.5 (AID 992; active = well fitted curve in the direction sought with a large enough effect; an effect the other way counts as inactive or inconclusive; note: 0% is about no effect)
Sequence of Alpha-galactosidase A (Homo sapiens) (P06280 whole entry, looked up): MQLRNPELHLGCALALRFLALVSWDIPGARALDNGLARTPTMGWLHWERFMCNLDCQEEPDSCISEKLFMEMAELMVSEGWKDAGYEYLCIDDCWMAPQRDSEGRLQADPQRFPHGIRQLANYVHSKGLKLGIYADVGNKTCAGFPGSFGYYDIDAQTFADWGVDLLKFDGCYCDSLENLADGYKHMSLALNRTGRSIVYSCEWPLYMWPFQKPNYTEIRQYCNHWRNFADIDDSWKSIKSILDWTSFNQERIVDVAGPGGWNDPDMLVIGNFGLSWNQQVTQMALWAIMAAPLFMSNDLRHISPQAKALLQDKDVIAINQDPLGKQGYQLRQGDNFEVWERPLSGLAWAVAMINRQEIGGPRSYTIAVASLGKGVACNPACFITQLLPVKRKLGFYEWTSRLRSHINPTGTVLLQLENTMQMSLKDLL
In short: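 Enzyme at 2 nM final was combined with compound (0.7 nM to 77 uM) and 80 uM 4-methylumbelliferyl alpha-D-galactopyranoside in 50 mM citric acid, 0.005% Tween-20, pH 4.5. After 20 min at room temperature, fluorescence was read (Ex 365/Em 440 nm); AC50 came from Hill fits.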

[12] = target: alpha-glucosidase (Oryza sativa, rice) (UniProt Q653V4); test: Counterscreen for Glucocerebrosidase Inhibitors: qHTS Assay for Rice alpha-Glucosidase at pH 5.0 (AID 997; active = well fitted curve in the direction sought with a large enough effect; an effect the other way counts as inactive or inconclusive;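 note: 0% = full activity with enzyme and -100% = basal without enzyme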)
In short: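 Rice alpha-glucosidase (4 nM final) with 400 uM 4-methylumbelliferyl-alpha-D-glucopyranoside in citrate buffer pH 5.0, 20 min at room temperature, stopped at pH 10; fluorescence 365/440 nm, compounds 0.7 nM–77 uM, AC50 from Hill fits.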

[13] = qHTS Assay for Identification of Small Molecule Agonists for Hypoxia Response Element Signaling Pathway (AID 914; active = well fitted activation curve with a large enough effect in the signal ratio, with a control signal flat, not every such curve was filed as active; the % refers to the signal ratio; note: % of control where 0% means no effect); conditions: ME-180 HRE-bla reporter, beta-lactamase ratio, CoCl2, 17 h; activation: stronger effect = higher value
In short: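 ME-180 cells carrying an HRE-driven beta-lactamase reporter were treated with compounds in a titration series plus an EC50 level of CoCl2 for 17 h at 37 degrees Celsius; CCF4 readout as the 460nm/530nm ratio gave AC50 values.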

COc1cccc(OC)c1OCCNC[C@@H]1CSc2ccccc2O1
inactive: activity change, negative = inhibition [1] 18% [at 38 µM] | activity change, negative = inhibition [2] -12.7% [at 38 µM] | Potency [3] > 46 µM | Potency [4] > 46 µM | Potency [5] | Potency [6] | Potency [7] | Potency [8] | Potency [9] | outcome [10] | outcome [11] | outcome [12]

COc1ccc(-c2nn3c(COc4ccccc4)nnc3s2)cc1OC
inactive: activity change, negative = inhibition [1] -9.35% | activity change, negative = inhibition [2] 6.83% | Potency [3] > 20.6 µM | activation [13] -19.3%

O=C1C=C(O)CC(c2ccco2)C1 (stereo unspecified)
inactive: activity change, negative = inhibition [1] 10.5% | activity change, negative = inhibition [2] -7.18% | Potency [3] > 20.6 µM

C=CCn1c(-c2ccccc2)n[nH]c1=S
inactive: activity change, negative = inhibition [1] 6.97% | activity change, negative = inhibition [2] -4.63% | Potency [3] > 20.6 µM

CSc1nc(N2CCCC2)c2c(c1C#N)CC(C)(C)OC2
inactive: activity change, negative = inhibition [1] -20.7% | activity change, negative = inhibition [2] -19.8% | Potency [3] > 20.6 µM

CC[C@H](C)[C@@H]1O[C@]2(CC[C@@H]1C)C[C@H]1C[C@H](CC=C(C)[C@@H](O[C@@H]3C[C@H](OC)[C@H](O[C@@H]4C[C@H](OC)[C@H](O)[C@H](C)O4)[C@H](C)O3)[C@@H](C)C=CC=C3CO[C@@H]4[C@@H](O)C(C)=C[C@@H](C(=O)O1)[C@]34O)O2
inactive: activity change, negative = inhibition [1] -26.8% | activity change, negative = inhibition [2] -35.3% | Potency [3] > 20.6 µM | Potency [4] > 20.6 µM | Potency [6]

COc1ccccc1C(=O)N1CCN(Cc2ccc3c(c2)OCO3)CC1
inactive: activity change, negative = inhibition [1] -11.7% | activity change, negative = inhibition [2] -10.5% | Potency [3] > 20.6 µM

CCOc1cccc(-c2nnc3sc(COc4ccccc4)nn23)c1
inactive: activity change, negative = inhibition [1] -3.24% | activity change, negative = inhibition [2] 9.41% | Potency [3] > 20.6 µM

Cc1ccnc(N2CCN(c3c4c(c(C#N)c5nc6ccccc6n35)CCC4)CC2)c1
inactive: activity change, negative = inhibition [1] -8.81% | activity change, negative = inhibition [2] -1.93% | Potency [3] > 20.6 µM

CC1(C)Cc2c(sc3ncn4nnnc4c23)CO1
inactive: activity change, negative = inhibition [1] -0.575% | activity change, negative = inhibition [2] 0.343% | Potency [3] > 20.6 µM

O=C(COc1ccccc1)Nc1ccc(-c2nnc(-c3ccco3)o2)cc1
inactive: activity change, negative = inhibition [1] 6.06% | activity change, negative = inhibition [2] 7.57% | Potency [3] > 20.6 µM

Oc1ccc(Br)cc1CNn1cnnc1
inactive: activity change, negative = inhibition [1] 2.16% | activity change, negative = inhibition [2] 9.44% | Potency [3] > 20.6 µM

CCCCC(=O)Nc1c(O)c2ccccc2[nH]c1=O
inactive: activity change, negative = inhibition [1] 4% | activity change, negative = inhibition [2] -5.18% | Potency [3] > 20.6 µM

O=C(O)c1cc(Cl)cc(Cc2cc(Cl)cc(C(=O)O)c2O)c1O
inactive: activity change, negative = inhibition [1] 10.2% [at 7.69 µM] | activity change, negative = inhibition [2] 10.6% [at 7.69 µM] | Potency [3] > 46 µM | Potency [4] > 9.22 µM | activity change, negative = inhibition [5] 4.28% [at 11.4 µM]

Reference: PubChem BioAssay (NCATS)
